# Assay outcomes as filed in PubChem.
# GAA850 FXN act = activators of GAA850 frataxin (FXN) promoter. actives 0.56% (n = 360,000). activation, % at 6 µM. AID 540364. HEK293 lucGAA850 FXN promoter luciferase reporter, 24 h; percent of 10 µM SAHA response;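 active = activation above the average of all compounds screened plus 3 SD, cutoff fixed separately per campaign, cut at about 7.5% in these data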
# NR0B1 inh = inhibits human nuclear receptor DAX1 | P51843 | HEK293 Gal4-DAX1 luciferase reporter, luminescence | inhibition, % at 6.75 µM | actives 0.99% (n = 340,000) | AID 504766;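 active = inhibition above the mean over all tested compounds plus 3 SD, cut at about 4.2% in these data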;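 note: inhibition shows as a rise in luminescence from relieved DAX1 repression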
# Target sequence (P51843 207-470 limits assumed): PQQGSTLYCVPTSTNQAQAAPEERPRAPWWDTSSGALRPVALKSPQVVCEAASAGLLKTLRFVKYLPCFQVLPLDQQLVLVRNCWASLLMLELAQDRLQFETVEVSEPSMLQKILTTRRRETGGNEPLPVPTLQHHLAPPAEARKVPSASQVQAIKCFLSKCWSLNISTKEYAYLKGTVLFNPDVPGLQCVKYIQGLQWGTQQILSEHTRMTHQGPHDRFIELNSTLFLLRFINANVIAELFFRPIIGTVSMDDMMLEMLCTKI
# HSP90 inh = inhibitors of HSP90 luciferase refolding in rabbit reticulocyte lysate. AID 1789. luciferase refolding luminescence, 3 h. inhibition, % at 5.6 µM. actives 0.91% (n = 290,000);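 active = inhibition above the screen-wide mean plus 3 SD, computed separately per campaign, cut at about 16% in these data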;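 note: inhibitors lower the luminescence because luciferase stays unfolded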
# HSF1 inh = HSF1 inhibition; NIH3T3-HGL HSE-luciferase, MG132-induced, luminescence 8 h; stronger effect = lower value; activity change, negative = inhibition, % at 7.5 µM (by protocol); actives 0.77% (n = 300,000); AID 2098;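 active = more than half of replicate wells show activity change below -50%, luminescence cut by over half; inconclusive = some wells, but at most half, below -50%; inactive = no replicate well below -50%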;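 note: luciferase reports HSF-1 transcriptional activity via heat shock element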
# AHR act = human AHR activation; P35869; AHR-responsive luciferase reporter cells, luminescence; activation, % at 5 µM; actives 2.5% (n = 320,000); in the data active = activation above about 47%
# HSF-1 act = increases HSF-1 driven luciferase reporter signal; NIH3T3-HGL HSF-1 luciferase reporter, MG132, 8 h; 100% = twice DMSO control signal; activation, % at 9 µM; actives 1.7% (n = 300,000);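 active = mean replicate activation of at least 50% with a set share of replicates each reaching 50%; inconclusive = only one of those two conditions met; inactive = mean below 50% and too few replicates reaching it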
# Numbers stand for hits; 0 = inactive; ? = inconclusive; - = no result shown. Most compounds without a hit are left out; they make up all but 5.9% or so of the library.
SMILES,GAA850 FXN act,NR0B1 inh,HSP90 inh,HSF1 inh,AHR act,HSF-1 act
Cc1nc(SCC(=O)NNC(=O)c2ccc(F)cc2)c2ccccc2n1,0,0,-,-,0,-
O=C(Nc1ccc2c(c1)OCO2)C1CC(c2cccc(Br)c2)=NO1 (stereo not given),0,0,0,0,0,0
OCCNc1ncnc2c1ncn2[C@H]1CN(C2CCCC2)C[C@@H](CO)O1,0,-,-,-,-,-
CCC1(c2ccc(Cl)cc2)NC(=S)N(c2ccc(C)cc2)N1 (stereo not given),0,0,0,0,0,61
CCN(CC)c1ccc(Nc2nc(-c3cccnc3)cs2)cc1,0,0,0,0,0,0
CC(C)(C)Nc1nc(Cl)nc(NCCN2CCOCC2)n1,0,5.4,0,0,0,0
OCc1nc2ccccc2n1CCOc1ccccc1,0,0,-,0,0,0
O=C(NC(=S)Nc1ccccc1N1CCCC1)c1cccs1,0,0,0,0,51,0
CCCCNC(=O)C1(C)CCCCN1C(=O)c1oc2ccccc2c1C (stereo not given),0,-,-,-,-,-
O=C(NCCc1ccccc1)C(c1cccs1)N(C(=O)c1csnn1)C1CC1 (stereo not given),0,0,0,0,58,0
O=C(Cn1ncc(N2CCOCC2)c(Cl)c1=O)c1ccc(Cl)cc1,0,5.4,0,0,0,0
O=C1c2ccccc2NC(c2ccc(Cl)cc2Cl)N1O (stereo not given),0,0,0,0,0,0
O=C(Cc1ccccc1)Nc1ccc(NC(=O)c2cccs2)c(Cl)c1,0,0,0,0,0,0
CN(C)C=NC(=O)c1cc(C(=O)c2ccc(C(C)(C)C)cc2)c[nH]1,0,0,0,0,0,50.4
CC(C)(C)c1cc(C(=O)NCc2cc(F)cc3c2OCOC3)n(Cc2ccccc2)n1,0,0,0,0,0,56
O=C(Nc1cccc(-c2cn3cccnc3n2)c1)c1ccc(Br)o1,0,0,0,0,72,0
CCN1C(=O)[C@H]2[C@@H](c3ccc(C)cc3)N3C(=O)N(c4cccc(F)c4)C(=O)[C@@]3(CC)[C@H]2C1=O,0,0,0,0,0,0
Cn1c(SCc2ccccc2Cl)nc2ccccc21,0,0,0,0,0,93
CN(C(=O)CSc1nnc(-c2ccc(OC(F)F)cc2)n1N)C1CCS(=O)(=O)C1 (stereo not given),0,0,-,0,0,0
Cc1cc(C)c(S(=O)(=O)/N=C2\C=C(NS(=O)(=O)c3ccccc3)C(=O)c3ccccc32)c(C)c1,0,0,0,0,0,0
Cc1nc(NCCc2ccccc2F)c(C#N)c(C)c1[N+](=O)[O-],0,0,0,0,51.5,0
O=C(N/N=C/C(Br)=C/c1ccccc1)c1cccnc1,0,0,0,0,0,82
CCC1(c2ccccc2)NC(=S)N(c2ccc(C)c(C)c2)N1 (stereo not given),0,0,0,0,0,52
COc1cc(OC)cc(-c2nc3cc(C)ccc3o2)c1,0,0,0,0,58,?
CC(=NCc1ccccc1)c1ccc(O)cc1O,0,0,-,-,-,-
SMILES,GAA850 FXN act,NR0B1 inh,HSP90 inh,HSF1 inh,AHR act,HSF-1 act
Cc1ccc(O)c(NC(=O)c2noc(C(C)C)c2[N+](=O)[O-])c1,0,0,0,0,0,73
CN1CCN(c2ccc(CNC(=O)C3(C)Cc4c(-c5ccc6c(c5)OCO6)ccnc4O3)cc2)CC1 (stereo not given),0,-,-,-,-,-
O=C(Nc1cccnc1)c1ccc(N2CCOCC2)c([N+](=O)[O-])c1,0,0,0,0,-,0
COC1=C(c2ccccc2)C(=O)c2ccccc2C1=O,0,0,0,0,0,0
Cc1c(C(=O)Nc2nc3ccccc3[nH]2)oc2c(Cl)cccc12,0,0,0,0,66,0
Cc1c(/C=N/NC(=O)C(NC(=O)c2ccc3c(c2)OCO3)C(C)C)c2ccccc2n1C (stereo not given),0,0,0,0,51.5,0
CC(=O)Nc1ccc2nc(NC(=O)c3cccs3)sc2c1,0,0,0,0,58,0
Cc1onc(-c2ccccc2)c1C(=O)NC(=S)NNC(=O)c1cc(-c2ccc(F)cc2)n[nH]1,0,0,0,0,0,0
CC1CC1C(=O)Nc1nc2ccc(Cl)cc2s1 (stereo not given),0,0,-,0,67,61
CC(C)=CCC/C(C)=C/COc1c2occc2cc2ccc(=O)oc12,0,0,-,-,69,-
C=C(C)C(O)COc1c2occc2c(OC)c2ccc(=O)oc12 (stereo not given),0,0,-,-,54.6,-
CN1CCN(C(c2ccc(Cl)cc2)c2cc(Cl)c3cccnc3c2O)CC1 (stereo not given),0,0,0,0,0,79
Cc1ncc([N+](=O)[O-])n1CC(=O)NCCc1ccccc1,0,0,0,-62.5,0,0
COc1ccccc1NC(=O)/C(=N/OCc1ccc(C#N)cc1)C(C)=O,0,-,0,0,0,0
CC1(C(=O)NS(=O)(=O)c2cccc(OC(F)F)c2)CCN1C(=O)CC1CCCC1 (stereo not given),0,-,-,-,-,-
Nc1ccccc1NC(=O)NC(=O)c1ccccc1,0,4.6,0,0,0,0
OC(C#CCCN1CCCCC1)(c1ccccc1)C1CCCCC1 (stereo not given),0,5.0,0,0,0,0
COCc1c(C#N)c(NCc2cc(OC)c(OC)c(OC)c2)nc(C)c1[N+](=O)[O-],0,0,0,0,0,0
O=C(Nc1ccccc1C(=O)O)C1=NN=CC1,0,0,0,0,0,0
Cc1ccc(C2=NCCn3c2c2ccc([N+](=O)[O-])cc2[n+]3[O-])cc1,0,0,-,0,0,0
Cc1ccc(Nc2c(N)c(=O)oc3ccccc23)cc1,0,0,0,0,0,161.2
COc1ccc(OCC(=O)Nc2ccccc2OC)cc1,0,0,0,0,0,0
Cc1ccccc1NC(=S)N/N=C1\CC(C)(C)Oc2ccc(O)cc21,0,0,0,0,0,0
COCCn1c(C)cc(C2=NNC(=NC3CC3)SC2)c1C,0,0,70,-64,0,0
O=C(c1cccs1)N1N=C(c2ccccc2)CC1c1ccccc1O (stereo not given),0,0,0,-,0,-
SMILES,GAA850 FXN act,NR0B1 inh,HSP90 inh,HSF1 inh,AHR act,HSF-1 act
COc1cc(C)ccc1OCc1cc(C(=O)N2CCN(C3CCCCC3)CC2)no1,0,0,0,0,0,0
CCCSc1nc(N)c(C#N)c(-c2ccc(C)cc2)c1C#N,0,0,0,0,0,0
O=C(Nc1ccccc1)Nc1cccc(-c2cn3cccnc3n2)c1,0,0,0,0,0,0
Cn1c(NCc2ccccc2O)nc2ccccc21,0,0,0,0,0,0
O=C(/C=C/NNC(=O)c1ccccc1)c1ccc([N+](=O)[O-])cc1,0,4.4,0,0,0,0
Cn1c(=O)[nH]c(=O)c2c1nc(NCc1ccccc1)n2Cc1ccc(F)cc1,0,0,0,0,-,0
COC(=O)c1ccc(COc2ccc(/C=N/Nc3nc(C)cc(=O)[nH]3)cc2)cc1,0,5.8,0,0,0,0
CCOc1cccc2cc(-c3csc(NC(=O)CCC(=O)NCCCN4CCC(C)CC4)n3)c(=O)oc12,-,-,0,0,0,?
